Data as given in PubChem BioAssay (Tox21).
Records with an inconclusive call do not appear. The source made the active and inactive calls. Unless noted, calls follow the shape of the dose curve; as a rule, active = well fitted curve in the direction sought with a large enough effect in the repeat runs; inconclusive = weak or mixed curves; inactive = no such curve, though single readings can be large; an effect the other way counts as inactive or inconclusive.

Legend:
[1] = qHTS assay to identify small molecule antagonists of the estrogen related receptor (ERR) signaling pathway from Tox21 library - cell viability counter screen (AID 1224834); also: nearly all actives have a fitted effect of over 30% in size
In short: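 Multiplexed viability counter screen in ERR cells: 17.5 h compound exposure at 37 C, CellTiter-Fluor added, 30 min at 37 C/5% CO2, fluorescence read.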

[2] = biological target: Luciferin 4-monooxygenase (Photinus pyralis) (UniProt P08659); experiment: qHTS assay to identify small molecule inhibitors of firefly luciferase (AID 1224835); also: nearly all actives have a fitted effect of over 25% in size; also: potency is read from the fitted curve at half-maximal effect
In short: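 Quantitative HTS format; KM concentrations of both substrates. Purified P. pyralis FLuc activity quantified from luminescence images.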

[3] = qHTS assay to identify small molecule agonists of the constitutive androstane receptor (CAR) signaling pathway - cell viability counter screen (AID 1224836); also: nearly all actives have a fitted effect of over 45% in size
In short: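 Cells were seeded and incubated 4 hrs. Compounds were added across 15 concentrations together with PK11195 at 0.75 uM final. Plates were incubated 23 hrs at 37 C. CellTiter-Fluor was added and fluorescence measured.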

[4] = qHTS assay to identify small molecule antagonists of the constitutive androstane receptor (CAR) signaling pathway - cell viability counter screen (AID 1224837); also: nearly all actives have a fitted effect of over 45% in size
In short: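 Read-out: CellTiter-Fluor fluorescence after 23 hr at 37 C/5% CO2. Cells: HepG2 double-stable for hCAR and CYP2B6-2.2kb. Compounds tested at 15 concentrations in the presence of CITCO, final concentration 50 nM.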

[5] = biological target: Nuclear receptor subfamily 1 group I member 3 (Homo sapiens) (UniProt Q14994); experiment: qHTS assay to identify small molecule antagonists of the constitutive androstane receptor (CAR) signaling pathway (AID 1224838);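 also: HepG2 cells stably expressing hCAR with CYP2B6 luciferase reporter stimulated by CITCO; nearly all actives have a fitted effect of over 40% in size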
In short: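 Read-out: ONE-Glo luciferase luminescence after 30 min at room temperature. HepG2-CYP2B6-hCAR double-stable cells, compounds in 15-point titration plus 50 nM CITCO final, 24 h at 37 C/5% CO2.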

[6] = biological target: Nuclear receptor subfamily 1 group I member 3 (Homo sapiens) (UniProt Q14994); experiment: qHTS assay to identify small molecule agonists of the constitutive androstane receptor (CAR) signaling pathway (AID 1224839);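 also: HepG2 cells stably carrying human CAR and a CYP2B6 luciferase reporter; nearly all actives have a fitted effect of over 15% in size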
In short: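 Cells were plated and incubated 4 hrs, then dosed with compounds at 15 concentrations. PK11195 was added to 0.75 uM final. After 24 hrs at 37 C, luciferase luminescence was measured.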

[7] = qHTS assay to identify small molecule antagonists of the estrogen related receptor signaling pathway with the pleiotropic PPARgamma coactivator (PGC) from Tox21 10K library - cell viability counter screen (AID 1224840; active = well fitted cell-killing curve with a large enough effect in the repeat runs, not every such curve was filed as active; also: nearly all actives have a fitted effect of over 40% in size)
In short: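 Fluorescence read-out of CellTiter-Fluor viability reagent, added after cells had been exposed to compound in DMSO for 17.5 h at 37 C; 30 min development at 37 C/5% CO2. Cells: PGC/ERR line, 2,000/well.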

[8] = biological target: Thyrotropin receptor (Homo sapiens) (UniProt P16473); experiment: qHTS assay to identify small molecule agonists of the thyroid stimulating hormone receptor (TSHR) signaling pathway (AID 1224843; calls by dose curve; also: nearly all actives have a fitted effect of over 45% in size)
In short: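 Using 15 concentrations per compound in triplicate, cAMP production was monitored in TSHR-HEK293 cells after 30 min compound incubation at RT; HTRF reagents followed, with fluorescence intensity recorded after 1 h.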

[9] = qHTS assay to identify small molecule agonists of the hypoxia (HIF-1) signaling pathway - cell viability counter screen (AID 1224844; calls by dose curve; also: nearly all actives have a fitted effect of over 50% in size; also: potency is read from the fitted curve at half-maximal effect)
In short: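 CellTiter-Glo luminescence read-out, 30 min RT, taken in the same wells as the beta-lactamase HRE reporter assay; HRE-bla ME-180 cells, 0.5% dialyzed FBS, 17 hr compound treatment at 37C, 5% CO2.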

[10] = qHTS assay to identify small molecule agonists of H2AX (AID 1224845; active = well fitted activation curve with a large enough effect in the signal ratio in the repeat runs, not every such curve was filed as active; the % refers to the signal ratio)
In short: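 Wild-type CHO-K1 cells plated overnight, then exposed 3 hr at 37C to compounds at 15 concentrations (0.76% DMSO). Lysed, then HTRF anti-pH2AX(S139)-cryptate/anti-H2AX-d2 detection after 24 hr at room temperature; emissions 665 and 620 nm.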

[11] = qHTS assay to identify small molecule agonists of the hypoxia (HIF-1) signaling pathway (AID 1224846; active = well fitted activation curve with a large enough effect in the signal ratio in the repeat runs, not every such curve was filed as active; the % refers to the signal ratio)
In short: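 Beta-lactamase FRET read-out (CCF4-AM substrate) from ME-180 cells carrying an HRE-driven bla reporter, after 17 hrs compound exposure at 37C/5% CO2. Cells were seeded at 2,000 per well in 0.5% dialyzed FBS medium and preincubated 5 hrs.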

[12] = qHTS assay to identify small molecule agonists of H2AX - cell viability counter screen (AID 1224847; calls by dose curve; also: top concentration of the series differs between compounds; nearly all actives have a fitted effect of over 30% in size)
In short: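 Cytotoxicity counter screen in wild-type CHO-K1 cells: a 3 hr compound treatment at 37C across 15 concentrations, followed by CellTiter-Glo luminescence to gauge viable cells.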

[13] = qHTS RealTime-Glo MT Cell Viability Assay in HepG2 cells - 24 hour (AID 1224867); also: nearly all actives have a fitted effect of over 50% in size; also: potency is read from the fitted curve at half-maximal effect
In short: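 Real-time, nonlytic viability: 600 HepG2 cells/well mixed with NanoLuc enzyme plus prosubstrate; 5 h settle, compound (DMSO) added by pintool; luminescence monitored over 40 h at 37 C.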

[14] = qHTS RealTime-Glo MT Cell Viability Assay in HEK293 cells - 32 hour (AID 1224868); also: top concentration of the series differs between compounds; nearly all actives have a fitted effect of over 50% in size
In short: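 Cells + reagent dispensed (600 cells/well, HEK293) → 5 h at 37 C/5% CO2 → 23 nL compound in DMSO pinned → 40 h at 37 C → luminescence read at 0, 8, 16, 24, 32, 40 h.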

[15] = A CellTox Green Cytotoxicity Assay to monitor cytotoxicity in HEK293 cells - 0 hour (AID 1224869); also: nearly all actives have a fitted effect of over 50% in size
In short: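 Read-out: fluorescence of a cell-impermeant cyanine dye staining DNA of dead cells, proportional to cytotoxicity. HEK293, 600 cells/well with reagent, compound (23 nL DMSO) added after 5 h; reads at 0, 8, 16, 24, 32, 40 h.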

[16] = qHTS RealTime-Glo MT Cell Viability Assay in HepG2 cells - 40 hour (AID 1224870); also: nearly all actives have a fitted effect of over 50% in size; also: potency is read from the fitted curve at half-maximal effect
In short: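 HepG2 cells mixed with RealTime-Glo MT reagents (NanoLuc plus cell-permeant prosubstrate) were seeded at 600 cells/well, incubated 5 h at 37 C/5% CO2, then pinned with compounds in DMSO; nonlytic luminescence tracked viability during 40 h treatment.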

[17] = qHTS assay to identify small molecule antagonists of the estrogen related receptor signaling pathway with the pleiotropic PPARgamma coactivator (PGC) from Tox21 10K library (AID 1224841; call rule not given here)
In short: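 Luminescence read-out (One-Glo luciferase reagent, 30 min at room temperature) from PGC/ERR cells exposed to DMSO-dissolved test compounds for 18 h at 37 C; cells, 2,000 per well, had been preincubated 6 h before compound transfer.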

[18] = qHTS assay to identify small molecule agonists of the estrogen related receptor signaling pathway with the pleiotropic PPARgamma coactivator (PGC) from Tox21 10K library (AID 1224842); also: nearly all actives have a fitted effect of over 15% in size
In short: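 PGC/ERR reporter cells (NTP line) were seeded 2,000 per well, rested 6 h at 37 C/5% CO2, then pin-dosed with compounds in DMSO for 18 h at 37 C; luciferase read by One-Glo luminescence after 30 min at room temperature.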

[19] = qHTS assay to identify small molecule antagonists of the estrogen related receptor (ERR) signaling pathway from Tox21 library (AID 1224848); also: nearly all actives have a fitted effect of over 50% in size
In short: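 Tox21 10K compounds in DMSO tested for ERR pathway antagonism in NTP's ERR cell line; 18 h, 37 C exposure; ONE-Glo luminescence.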

[20] = qHTS assay to identify small molecule agonists of the estrogen related receptor (ERR) signaling pathway from Tox21 library (AID 1224849; calls by dose curve; also: nearly all actives have a fitted effect of over 15% in size); details: ERR reporter cell line, ONE-Glo luciferase, 18 h; at 92.4 µM (top of the series) unless noted
In short: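 Luminescence readout (ONE-Glo, 30 min RT) after 18 h compound exposure at 37 C of NTP-supplied ERR reporter cells; cells were plated 6 h before compound addition by pin tool.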
% is scaled to controls: 0 for no effect and ±100 for the full control effect.

Sequence of Luciferin 4-monooxygenase (Photinus pyralis) (P08659 whole entry, looked up): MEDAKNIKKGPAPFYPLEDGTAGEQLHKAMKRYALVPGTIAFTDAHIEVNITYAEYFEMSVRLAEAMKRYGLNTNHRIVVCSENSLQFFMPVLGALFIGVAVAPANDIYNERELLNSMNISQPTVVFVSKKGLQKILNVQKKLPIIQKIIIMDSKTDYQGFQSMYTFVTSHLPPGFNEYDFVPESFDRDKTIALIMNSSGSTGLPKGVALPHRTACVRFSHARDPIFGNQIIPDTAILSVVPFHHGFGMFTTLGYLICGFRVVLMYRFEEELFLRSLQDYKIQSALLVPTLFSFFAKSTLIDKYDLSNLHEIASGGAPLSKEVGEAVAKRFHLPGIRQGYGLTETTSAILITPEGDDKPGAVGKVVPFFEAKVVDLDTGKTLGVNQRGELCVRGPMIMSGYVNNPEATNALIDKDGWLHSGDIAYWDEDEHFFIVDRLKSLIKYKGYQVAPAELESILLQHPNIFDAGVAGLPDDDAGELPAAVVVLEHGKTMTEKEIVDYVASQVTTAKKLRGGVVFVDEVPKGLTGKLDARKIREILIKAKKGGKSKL
Sequence of Nuclear receptor subfamily 1 group I member 3 (Homo sapiens) (Q14994 whole entry, looked up): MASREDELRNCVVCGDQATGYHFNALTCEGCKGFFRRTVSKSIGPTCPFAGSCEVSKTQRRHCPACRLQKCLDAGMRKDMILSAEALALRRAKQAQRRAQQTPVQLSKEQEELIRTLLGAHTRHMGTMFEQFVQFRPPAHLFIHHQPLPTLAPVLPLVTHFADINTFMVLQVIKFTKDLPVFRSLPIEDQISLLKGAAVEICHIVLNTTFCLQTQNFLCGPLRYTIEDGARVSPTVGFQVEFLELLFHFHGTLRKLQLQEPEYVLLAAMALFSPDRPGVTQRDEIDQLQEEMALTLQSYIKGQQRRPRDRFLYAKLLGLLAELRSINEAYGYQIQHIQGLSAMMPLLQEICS
Sequence of Thyrotropin receptor (Homo sapiens) (P16473 whole entry, looked up): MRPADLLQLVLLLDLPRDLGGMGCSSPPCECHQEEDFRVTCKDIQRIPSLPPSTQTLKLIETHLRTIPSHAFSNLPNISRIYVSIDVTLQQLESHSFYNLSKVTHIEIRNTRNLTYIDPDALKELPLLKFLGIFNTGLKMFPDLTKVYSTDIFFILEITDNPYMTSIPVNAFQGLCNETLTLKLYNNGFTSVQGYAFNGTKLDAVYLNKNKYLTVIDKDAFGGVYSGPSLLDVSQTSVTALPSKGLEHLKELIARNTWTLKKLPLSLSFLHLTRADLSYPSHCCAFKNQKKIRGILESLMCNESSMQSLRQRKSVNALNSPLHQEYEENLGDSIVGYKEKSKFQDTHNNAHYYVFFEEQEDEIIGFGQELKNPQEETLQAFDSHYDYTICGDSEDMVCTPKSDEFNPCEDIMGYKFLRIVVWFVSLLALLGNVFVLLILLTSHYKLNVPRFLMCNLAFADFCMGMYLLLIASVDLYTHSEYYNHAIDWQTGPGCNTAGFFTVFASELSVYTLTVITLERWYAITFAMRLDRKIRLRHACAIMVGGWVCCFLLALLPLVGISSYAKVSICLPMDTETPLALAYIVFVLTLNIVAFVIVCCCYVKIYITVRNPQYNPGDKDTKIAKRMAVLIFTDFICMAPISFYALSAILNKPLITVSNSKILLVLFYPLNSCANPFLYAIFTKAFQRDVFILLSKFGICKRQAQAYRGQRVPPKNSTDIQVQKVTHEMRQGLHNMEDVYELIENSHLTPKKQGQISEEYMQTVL

Cn1cc[n+](C)c1 (tested in a mixture with another compound)
inactive: Potency [1] | Potency [2] | Potency [3] | Potency [4] | Potency [5] | Potency [6] | Potency [7] | Potency [8] | Potency [9] | Potency [10] | outcome [11] | Potency [12] | Potency [13] | Potency [14] | Potency [15] | Potency [16]

Cn1sc(Cl)cc1=O
inactive: Potency [1] | Potency [2] | Potency [3] | Potency [4] | Potency [5] | Potency [6] | Potency [7] | Potency [17] | Potency [18] | Potency [9] | outcome [11] | Potency [19] | activity change, positive = activation [20] 1.6% | Potency [13] | Potency [14] | Potency [15] | Potency [16]

N#CCc1ccccc1
inactive: Potency [1] | Potency [2] | Potency [3] | Potency [4] | Potency [5] | Potency [6] | Potency [8] | Potency [9] | Potency [10] | Potency [12] | Potency [13] | Potency [14] | Potency [15] | Potency [16]

CC/C(=N\OC/C=C/Cl)C1=C(O)CC(C2CCOCC2)CC1=O (centres undefined)
inactive: Potency [1] | Potency [2] | Potency [3] | Potency [4] | Potency [5] | Potency [6] | Potency [7] | Potency [17] | Potency [8] | Potency [9] | Potency [10] | outcome [11] | Potency [12] | Potency [19] | activity change, positive = activation [20] 0.742% | Potency [13] | Potency [14] | Potency [16]

COC(=O)C(Br)CBr (centres undefined)
inactive: Potency [1] | Potency [2] | Potency [3] | Potency [4] | Potency [5] | Potency [6] | Potency [7] | Potency [18] | Potency [10] | Potency [12] | Potency [19] | activity change, positive = activation [20] -11.9% | Potency [13] | Potency [14] | Potency [16]

CCCCN=C=O
inactive: Potency [1] | Potency [2] | Potency [3] | Potency [4] | Potency [7] | Potency [17] | Potency [18] | Potency [9] | Potency [10] | outcome [11] | Potency [12] | Potency [19] | Potency [13] | Potency [14] | Potency [15] | Potency [16]

Brc1ccccc1
inactive: Potency [1] | Potency [2] | Potency [3] | Potency [4] | Potency [5] | Potency [7] | Potency [8] | Potency [9] | Potency [10] | outcome [11] | Potency [12] | Potency [13] | Potency [14] | Potency [15] | Potency [16]

CC1C(=O)C[C@]2(C(C)C)C[C@H]12 (some centres undefined)
inactive: Potency [1] | Potency [2] | Potency [3] | Potency [4] | Potency [7] | Potency [8] | Potency [9] | Potency [10] | outcome [11] | Potency [12] | Potency [13] | Potency [14] | Potency [15] | Potency [16]

O=[N+]([O-])c1ccccc1CCl
inactive: Potency [1] | Potency [2] | Potency [3] | Potency [4] | Potency [5] | Potency [7] | Potency [8] | Potency [9] | Potency [10] | outcome [11] | Potency [12] | Potency [13] | Potency [14] | Potency [15] | Potency [16]

CCC(Cl)CCl (centres undefined)
inactive: Potency [1] | Potency [2] | Potency [3] | Potency [4] | Potency [5] | Potency [17] | Potency [8] | Potency [9] | Potency [10] | outcome [11] | Potency [19] | activity change, positive = activation [20] -1.76% | Potency [13] | Potency [14] | Potency [15] | Potency [16]

Cc1cc(=O)[nH]o1
inactive: Potency [1] | Potency [2] | Potency [3] | Potency [4] | Potency [7] | Potency [9] | Potency [10] | outcome [11] | Potency [13] | Potency [14] | Potency [15] | Potency [16]

CCCN(CCCl)c1c([N+](=O)[O-])cc(C(F)(F)F)cc1[N+](=O)[O-]
inactive: Potency [1] | Potency [2] | Potency [3] | Potency [4] | Potency [5] | Potency [7] | Potency [17] | Potency [9] | Potency [10] | outcome [11] | Potency [19] | activity change, positive = activation [20] -4.52% | Potency [13] | Potency [14] | Potency [16]

NC(=O)CI
inactive: Potency [1] | Potency [3] | Potency [4] | Potency [6] | Potency [7] | Potency [17] | Potency [8] | Potency [10] | Potency [19] | Potency [15]
active: Potency [2] 80.4 µM | Potency [9] 35 µM | Potency [13] 13.9 µM | Potency [16] 6.22 µM

c1ccoc1
inactive: Potency [1] | Potency [2] | Potency [3] | Potency [4] | Potency [7] | Potency [8] | Potency [9] | Potency [10] | outcome [11] | Potency [12] | Potency [13] | Potency [14] | Potency [15] | Potency [16]

COC(=O)C(Cl)C(=O)OC
inactive: Potency [1] | Potency [2] | Potency [3] | Potency [4] | Potency [5] | Potency [7] | Potency [8] | Potency [9] | Potency [10] | outcome [11] | Potency [13] | Potency [14] | Potency [15] | Potency [16]

CO[C@@H]1[C@H](OC(=O)NC(=O)CCl)CC[C@]2(CO2)[C@H]1[C@@]1(C)O[C@@H]1CC=C(C)C
inactive: viability change, negative = cytotoxic [1] -3.88% [at 19 µM] | activity change, negative = inhibition [2] 2.04% [at 23.6 µM] | viability change, negative = cytotoxic [3] -5.35% [at 19 µM] | activity change, negative = cytotoxicity [4] -18.3% [at 19 µM] | activation [6] -1.38% [at 19 µM] | activation [8] -6.28% [at 19 µM] | activation (H2AX phosphorylation) [10] 1.5% [at 31.6 µM] | activity change, negative = cytotoxicity [12] 2.72% [at 31.6 µM] | activity, negative = inhibition [19] -8.28% [at 19 µM] | activity change, positive = activation [20] -4.67% [at 19 µM] | activity change, negative = cytotoxicity [13] 0.578% [at 15.8 µM] | activity change, negative = cytotoxic [14] 8.14% [at 15.8 µM] | cytotoxicity [15] -3.97% [at 15.8 µM] | activity change, negative = cytotoxic [16] 0.252% [at 15.8 µM]
